Experimental data from PubChem BioAssay (Tox21).
Values joined by “and” are separate entries in the source; they are usually repeats but may differ in a detail not shown here. Equal values may be shown once. Records with an inconclusive call do not appear. Where a call stands in place of a potency, no number is given. Active and inactive are the calls of the source. Calls follow the shape of the full dose curve.

Assay: qHTS assay for small molecules that induce genotoxicity in human embryonic kidney cells expressing luciferase-tagged ATAD5 - cell viability (AID 651634); also: nearly all actives have a fitted effect of over 25% in size
Settings: HEK293T ATAD5-luc cells viability, CellTiter-Fluor, 15.5 h; series mostly up to 83.3 µM
Description: National Center for Advancing Translational Sciences [NCATS]
NIH Chemical Genomics Center [NCGC]
U.S. Environmental Protection Agency [EPA]
National Institutes of Environmental Health Sciences [NIEHS]
National Toxicology Program [NTP]
U.S. Food and Drug Administration [FDA]
Enhanced Level of Genome Instability Gene 1 (ELG1; human ATAD5) protein levels increase in response to various types of DNA damage. Using a luciferase reporter-gene tagged with ElG1, a cell-based assay [developed by Kyungjae Myung, NHGRI, NIH] was used to measure the induction of ATAD5 in human embryonic kidney cells (HEK293T). So, increase in luciferase activity can be used to identify the compounds that cause genetic stress. In addition to genotoxicity, these cells were also used to test for cytotoxicity by measuring the protease activity within live cells.
Tox21 Assay Protocol Summary:
For cytotoxicity screening, 2,000 cells in 5 uL/well were dispensed into white, solid-bottom 1536-well plates using a Multidrop Combi (Thermo Scientific) dispenser. Following transfer of 23 nL compound or DMSO vehicle by a pin tool, the plates were incubated 15.5 hr at 37C and 5% CO2. 1 ul CellTiter-Fluor reagent (Promega, Madison, WI) was then added to each plate and following 30 min incubation at 37C, fluorescence intensity was quantified on a ViewLux CCD-based plate reader.
Potency is read from the fitted curve at half-maximal effect.

SMILES | Potency
CCCCOCCOCCO | inactive
Cc1ncc[nH]1 | inactive
O=C(/C=C/C=C/c1ccc2c(c1)OCO2)N1CCCCC1 | inactive
CCOC(=O)C(C#N)=C(c1ccccc1)c1ccccc1 | inactive
c1cc(-c2ccncc2)ccn1 | inactive
Cc1cccc(C(=O)O)c1 | inactive
O=S(=O)(O)c1ccc(O)cc1 | inactive
CC(=O)O[C@]1(C(C)=O)CC[C@H]2[C@@H]3C=C(Cl)C4=CC(=O)[C@@H]5C[C@@H]5[C@]4(C)[C@H]3CC[C@@]21C | inactive
CC(C)=CCCC(C)CCO (stereo not given) | inactive
COc1cc([C@@H]2c3cc4c(cc3[C@H](O)[C@H]3COC(=O)[C@H]23)OCO4)cc(OC)c1OC | inactive
O=c1oc(=O)c2cc3c(=O)oc(=O)c3cc12 | inactive
COC(=O)CCC(=O)OC | inactive
NC=O | inactive
O=C1OC2(c3cc(Br)c(O)c(Br)c3Oc3c2cc(Br)c(O)c3Br)c2c(Cl)c(Cl)c(Cl)c(Cl)c21 | 9.7 µM (active) and 37.1 µM (active)
CN(C)CCN(Cc1cccs1)c1ccccn1 | inactive
CCOCCOCCO | inactive
COc1ccccc1/C=C/C=O | inactive
O=CCCCC=O | inactive
CC(C)CC(C)(O)C#CC(C)(O)CC(C)C (stereo not given) | inactive
CCCc1c(OCCCCc2nn[nH]n2)ccc(C(C)=O)c1O | inactive

SMILES | Potency
Cc1[nH]c(=O)c(C#N)cc1-c1ccncc1 | inactive
O=C(c1ccccc1)c1ccccc1O | inactive
C[Si](C)(C)O[Si](C)(C)C | inactive
Nc1ccccc1N | inactive
O=CCc1ccccc1 | inactive
c1ccc2cc(Nc3ccc(Nc4ccc5ccccc5c4)cc3)ccc2c1 | inactive
CCCCC(CC)COC(=O)c1ccc(N(C)C)cc1 (stereo not given) | inactive
CCC(C)CO (stereo not given) | inactive
CC(C)OB(OC(C)C)OC(C)C | inactive
S=C(NC1CCCCC1)NC1CCCCC1 | inactive
COC(C)COC(C)COC(C)CO (stereo not given) | inactive
O=C(Nc1ccc([N+](=O)[O-])cc1Cl)c1cc(Cl)ccc1O | 596 nM (active) and 2.43 µM (active)
C/C=C/C(=O)O | inactive
c1ccc2c(c1)Oc1ccccc1S2 | inactive
CNCCCC12CCC(c3ccccc31)c1ccccc12 | inactive
O=C(c1ccc(OCCN2CCCCC2)cc1)c1c(-c2ccc(O)cc2)sc2cc(O)ccc12 | 26.6 µM (active) and 54.5 µM (active)
C=C(C)C(=O)OCCOC(=O)C(=C)C | inactive
Cc1c(OCC(F)(F)F)ccnc1CS(=O)c1nc2ccccc2[nH]1 (stereo not given) | inactive
Cc1c(C(N)=O)cc([N+](=O)[O-])cc1[N+](=O)[O-] | inactive
CC1=CC2C3CC(C=C3C)C2C1 (stereo not given) | inactive
